# From the supplement of paper PMC7411054
# Counter-ions that a name gives are not always drawn.
# Tests used:
# Details in all cases: treatment time: 24 h
# A549-ACTB-RAB5A [1] = assay: lowest phenotypically active concentration; higher = less potent
# How it was run: (§1)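 Two criteria together defined phenotypic activity: deviation and reproducibility. Deviation meant ≥3 of 4 wells beyond the 95th percentile of Euclidean distances in solvent control wells, and reproducibility meant a median replicate Pearson correlation above the 95th percentile of non-replicates. Wells had been treated for 24 h at 0.3, 1, 3 or 9 µM in fifteen gene-edited A549, HepG2 and WPMY1 reporter lines before live imaging.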
# A549-CANX-COX4 [2] = assay: as above
# How it was run: as §1
# A549-GM130-SQSTM1 [3] = assay: as above
# How it was run: as §1
# A549-TP53BP1-CLTA [4] = assay: as above
# How it was run: as §1
# A549-TUBA1B-RELA [5] = assay: as above
# How it was run: as §1
# HepG2-GM130-SQSTM1 [6] = assay: as above
# How it was run: as §1
# A549-ACTB-RAB5A [7] = assay: phenotypically active (imaging signature differs from DMSO and reproducible) at any of 0.3-9 uM (binary (1 = active, 0 = inactive)); higher = active
# How it was run: as §1
# A549-CANX-COX4 [8] = assay: as above
# How it was run: as §1
# A549-GM130-SQSTM1 [9] = assay: as above
# How it was run: as §1
# A549-TP53BP1-CLTA [10] = assay: as above
# How it was run: as §1
# A549-TUBA1B-RELA [11] = assay: as above
# How it was run: as §1
# HepG2-ACTB-RAB5A = assay: as above
# How it was run: as §1
# HepG2-CANX-COX4 = assay: as above
# How it was run: as §1
# HepG2-GM130-SQSTM1 [12] = assay: as above
# How it was run: as §1
# HepG2-TP53BP1-CLTA = assay: as above
# How it was run: as §1
# HepG2-TUBA1B-RELA = assay: as above
# How it was run: as §1
# WPMY1-CANX-COX4 = assay: as above
# How it was run: as §1
# WPMY1-GM130-SQSTM1 = assay: as above
# How it was run: as §1
# WPMY1-TP53BP1-CLTA = assay: as above
# How it was run: as §1
# WPMY1-TUBA1B-RELA = assay: as above
# How it was run: as §1
SMILES,lowest phenotypically active concentration (A549-ACTB-RAB5A [1]),lowest phenotypically active concentration (A549-CANX-COX4 [2]),lowest phenotypically active concentration (A549-GM130-SQSTM1 [3]),lowest phenotypically active concentration (A549-TP53BP1-CLTA [4]),lowest phenotypically active concentration (A549-TUBA1B-RELA [5]),lowest phenotypically active concentration (HepG2-GM130-SQSTM1 [6]),phenotypically active (A549-ACTB-RAB5A [7]),phenotypically active (A549-CANX-COX4 [8]),phenotypically active (A549-GM130-SQSTM1 [9]),phenotypically active (A549-TP53BP1-CLTA [10]),phenotypically active (A549-TUBA1B-RELA [11]),phenotypically active (HepG2-ACTB-RAB5A),phenotypically active (HepG2-CANX-COX4),phenotypically active (HepG2-GM130-SQSTM1 [12]),phenotypically active (HepG2-TP53BP1-CLTA),phenotypically active (HepG2-TUBA1B-RELA),phenotypically active (WPMY1-CANX-COX4),phenotypically active (WPMY1-GM130-SQSTM1),phenotypically active (WPMY1-TP53BP1-CLTA),phenotypically active (WPMY1-TUBA1B-RELA)
COc1ccc(C[C@H](N)C(=O)N[C@H]2[C@@H](O)[C@H](n3cnc4c(N(C)C)ncnc43)O[C@@H]2CO)cc1 [Puromycin dihydrochloride],≤ 0.3 µM,1 µM,1 µM,1 µM,1 µM,≤ 0.3 µM,1 (active),1 (active),1 (active),1 (active),1 (active),1 (active),1 (active),1 (active),1 (active),1 (active),1 (active),1 (active),1 (active),1 (active)
Cc1noc(C)c1-c1cc(O)cc(C(O)c2ccccc2)c1 (stereo not given),1 µM,9 µM,3 µM,3 µM,3 µM,3 µM,1 (active),1 (active),1 (active),1 (active),1 (active),1 (active),1 (active),1 (active),1 (active),1 (active),1 (active),1 (active),1 (active),1 (active)
Nc1ncnc2c1c(-c1cnc3[nH]ccc3c1)nn2C1CCCC1,≤ 0.3 µM,1 µM,≤ 0.3 µM,≤ 0.3 µM,≤ 0.3 µM,≤ 0.3 µM,1 (active),1 (active),1 (active),1 (active),1 (active),1 (active),1 (active),1 (active),1 (active),1 (active),1 (active),1 (active),1 (active),1 (active)
Cc1c[nH]c2nccc(Oc3c(F)cc(Nc4cc(Cl)nc(N)n4)cc3F)c12,≤ 0.3 µM,≤ 0.3 µM,≤ 0.3 µM,≤ 0.3 µM,1 µM,≤ 0.3 µM,1 (active),1 (active),1 (active),1 (active),1 (active),1 (active),1 (active),1 (active),1 (active),1 (active),1 (active),1 (active),1 (active),1 (active)
CC(=O)Nc1ccc(C(=O)Nc2ccccc2N)cc1,1 µM,1 µM,1 µM,3 µM,1 µM,1 µM,1 (active),1 (active),1 (active),1 (active),1 (active),1 (active),1 (active),1 (active),1 (active),1 (active),1 (active),1 (active),1 (active),1 (active)
Clc1ccc(N/N=C(\c2ccccc2)c2ccccn2)nc1,1 µM,3 µM,≤ 0.3 µM,3 µM,≤ 0.3 µM,1 µM,1 (active),1 (active),1 (active),1 (active),1 (active),1 (active),1 (active),1 (active),1 (active),1 (active),1 (active),1 (active),1 (active),1 (active)
C[C@@H](CN1CCC(n2c(=O)[nH]c3cc(Cl)ccc32)CC1)NC(=O)c1ccc2ccccc2c1,3 µM,9 µM,3 µM,9 µM,3 µM,9 µM,1 (active),1 (active),1 (active),1 (active),1 (active),1 (active),1 (active),1 (active),1 (active),1 (active),1 (active),1 (active),1 (active),1 (active)
Cc1cc(C)cc(C(=O)NOCCCCCC(=O)NO)c1,≤ 0.3 µM,≤ 0.3 µM,≤ 0.3 µM,1 µM,≤ 0.3 µM,1 µM,1 (active),1 (active),1 (active),1 (active),1 (active),1 (active),1 (active),1 (active),1 (active),1 (active),1 (active),1 (active),1 (active),1 (active)
COCc1c(C(C)C)nc(C(C)C)c(/C=C/[C@@H](O)C[C@@H](O)CC(=O)O)c1-c1ccc(F)cc1 [cerivastatin],≤ 0.3 µM,1 µM,1 µM,≤ 0.3 µM,1 µM,≤ 0.3 µM,1 (active),1 (active),1 (active),1 (active),1 (active),1 (active),1 (active),1 (active),1 (active),1 (active),1 (active),1 (active),1 (active),1 (active)
Cc1ncc(-c2ccnc(Nc3ccc(S(C)(=O)=O)cc3)n2)n1C(C)C,≤ 0.3 µM,≤ 0.3 µM,≤ 0.3 µM,≤ 0.3 µM,≤ 0.3 µM,≤ 0.3 µM,1 (active),1 (active),1 (active),1 (active),1 (active),1 (active),1 (active),1 (active),1 (active),1 (active),1 (active),1 (active),1 (active),1 (active)
Cc1c(CN2CCN(C(=O)[C@H](C)O)CC2)sc2c(N3CCOCC3)nc(-c3cnc(N)nc3)nc12,≤ 0.3 µM,≤ 0.3 µM,≤ 0.3 µM,≤ 0.3 µM,≤ 0.3 µM,≤ 0.3 µM,1 (active),1 (active),1 (active),1 (active),1 (active),1 (active),1 (active),1 (active),1 (active),1 (active),1 (active),1 (active),1 (active),1 (active)
O=C(CCCCCN1C(=O)c2cccc3cccc(c23)C1=O)NO [Scriptaid],≤ 0.3 µM,1 µM,≤ 0.3 µM,1 µM,≤ 0.3 µM,≤ 0.3 µM,1 (active),1 (active),1 (active),1 (active),1 (active),1 (active),1 (active),1 (active),1 (active),1 (active),1 (active),1 (active),1 (active),1 (active)
O=C1Cc2c([nH]c3ccc(Br)cc23)-c2ccccc2N1 [Kenpaullone],3 µM,3 µM,3 µM,3 µM,3 µM,3 µM,1 (active),1 (active),1 (active),1 (active),1 (active),1 (active),1 (active),1 (active),1 (active),1 (active),1 (active),1 (active),1 (active),1 (active)
Cc1ccc(/C(=C/CN2CCCC2)c2cccc(/C=C/C(=O)O)n2)cc1 [acrivastine],1 µM,9 µM,3 µM,9 µM,1 µM,3 µM,1 (active),1 (active),1 (active),1 (active),1 (active),1 (active),1 (active),1 (active),1 (active),1 (active),1 (active),1 (active),1 (active),1 (active)
O=C1NCCN1CCN1CCC(c2cn(-c3ccc(F)cc3)c3ccc(Cl)cc23)CC1 [sertindole],3 µM,3 µM,3 µM,9 µM,3 µM,3 µM,1 (active),1 (active),1 (active),1 (active),1 (active),1 (active),1 (active),1 (active),1 (active),1 (active),1 (active),1 (active),1 (active),1 (active)
COc1cc2c(Nc3ccc(Br)cc3F)ncnc2cc1OCC1CCN(C)CC1 [vandetanib],1 µM,3 µM,1 µM,3 µM,1 µM,3 µM,1 (active),1 (active),1 (active),1 (active),1 (active),1 (active),1 (active),1 (active),1 (active),1 (active),1 (active),1 (active),1 (active),1 (active)
O=C(Nc1cccc(Cl)c1)Nc1ncc(CCNc2ncnc3ccsc23)s1 [SNS 314 mesylate],≤ 0.3 µM,≤ 0.3 µM,≤ 0.3 µM,≤ 0.3 µM,≤ 0.3 µM,≤ 0.3 µM,1 (active),1 (active),1 (active),1 (active),1 (active),1 (active),1 (active),1 (active),1 (active),1 (active),1 (active),1 (active),1 (active),1 (active)
O=C(OC12CC3CC(CC(C3)C1)C2)c1ccc(NCc2cc(O)ccc2O)cc1 [Adaphostin],1 µM,9 µM,9 µM,9 µM,3 µM,3 µM,1 (active),1 (active),1 (active),1 (active),1 (active),1 (active),1 (active),1 (active),1 (active),1 (active),1 (active),1 (active),1 (active),1 (active)
O=C(c1cccc(Cl)c1F)N1CCN(Cc2cccc(Nc3nccs3)n2)CC1,≤ 0.3 µM,1 µM,1 µM,1 µM,1 µM,≤ 0.3 µM,1 (active),1 (active),1 (active),1 (active),1 (active),1 (active),1 (active),1 (active),1 (active),1 (active),1 (active),1 (active),1 (active),1 (active)
N#Cc1c(C2CCNCC2)cc(-c2c(O)cccc2OCC2CC2)nc1N,9 µM,9 µM,9 µM,9 µM,9 µM,9 µM,1 (active),1 (active),1 (active),1 (active),1 (active),1 (active),1 (active),1 (active),1 (active),1 (active),1 (active),1 (active),1 (active),1 (active)
COc1ccccc1-c1c[nH]c2ncc(-c3cncc(C(=O)N(C)C)c3)cc12,≤ 0.3 µM,1 µM,≤ 0.3 µM,≤ 0.3 µM,≤ 0.3 µM,≤ 0.3 µM,1 (active),1 (active),1 (active),1 (active),1 (active),1 (active),1 (active),1 (active),1 (active),1 (active),1 (active),1 (active),1 (active),1 (active)
